# Results published in PubChem BioAssay.
# Tested on: Human papillomavirus type 1a E7 protein (residues 1-88)
# Assay: HPV1a E7 small-molecule binders, primary screen, biochemical, small-molecule microarray, residues 1-88, 635 nm (AID 1129)
# Conditions: small-molecule microarray binding, fluorescence 635 nm; higher = more signal
row,SMILES,composite z-score
1,COCCOC(=O)N1C(=O)[C@@]2(c3cc(C#CCC(C(=O)OC)C(=O)OC)ccc31)[C@H](C(N)=O)[C@H]1C(=O)O[C@H](c3ccccc3)[C@H](c3ccccc3)N1[C@@H]2c1ccc(O)cc1,1.23
2,COc1cc(OC)c(C(O)C2C=CC3C(=O)N(c4ccccc4)C(=O)C3N2Nc2ccc(C(C)C)cc2)cc1Br (stereo unspecified),1.21
3,C#CCN1[C@@H](Cc2ccccc2)C(=O)O[C@H](Cc2ccccc2)[C@@H]1/C=C/C1CC1,1.01
4,CN(C)CCCNC(=O)[C@@H]1c2ccccc2C(=O)N(Cc2ccccc2C(F)(F)F)[C@H]1c1ccc(CO)cc1,0.197
5,COc1ccc([Si](C)(C)[C@H]2[C@H](CCO)O[C@@]3(C(=O)N(Cc4ccc(NC(=O)[C@H](C)O)cc4)c4ccccc43)[C@@H]2C)cc1,1.23
6,CCOC(=O)C[C@H]1[C@H](OC(=O)c2ccccc2-c2ccccc2)[C@@H](NC(=O)c2ccc3ccccc3c2)c2cc(OCCCO)ccc2N1C(=O)Cc1ccc(OC)cc1,-0.191
7,COCCCN1C(=O)[C@@]2(c3ccc([N+](=O)[O-])cc3)CC(=O)N(CC34CC5CC(CC(C5)C3)C4)[C@@H]2c2ccc(CO)cc21,-0.217
8,C=C1C(=O)C=C2CN(C(=O)c3ccccc3)[C@@](Cc3ccc(OC)cc3)(C(=O)OC)[C@@H]12,1.26
9,C=CCNC(=O)[C@H]1[C@@H]2C(=O)O[C@@H](c3ccccc3)[C@@H](c3ccccc3)N2[C@@H](c2ccc(OCCO)cc2)[C@]12C(=O)Nc1ccccc12,0.905
10,COCCOC(=O)N1C(=O)[C@@]2(c3ccccc31)[C@H](c1ccc(O)cc1)N1[C@H](c3ccccc3)[C@H](c3ccccc3)OC(=O)[C@H]1[C@@H]2C(=O)N1CCCCCCC1,1.21
11,C[N+](C)(C)CCCCNC(=O)[C@H]1C[C@H]2C(=O)N[C@@H](Cc3ccccc3)C(=O)N2[C@H]1c1cccc(OCCO)c1,0.566
12,CC(C)[Si](C#CCCc1ccccc1)(O[C@H](c1ccccc1)c1cn(Cc2ccccc2)nn1)C(C)C,1.09
13,COc1ccc([Si](C)(C)[C@@H]2[C@@H](CC(=O)N3Cc4ccccc4C[C@H]3CO)O[C@]3(C(=O)N(Cc4cccc(N5CCOC5=O)c4)c4ccccc43)[C@H]2C)cc1,0.402
14,CN1C(=O)[C@@H]2[C@@H](CC(COc3ccccc3)=C3[C@@H](CCc4ccccc4)OB(O)C[C@@H]32)C1=O,-0.211
15,COc1cc(C(O)C2C=CC3C(=O)N(c4ccccc4)C(=O)C3N2Nc2ccccc2F)cc(OC)c1OC (stereo unspecified),1.28
16,CCCCN1CC=CC23O[C@@H]4/C=C\CCCOC(=O)C4[C@H]2C(=O)N(C(CO)C(C)C)[C@@H]3C1=O (stereo partly specified),-0.654
17,O=C1N(CCS(=O)(=O)c2ccccc2)c2ccccc2C[C@]12N=C(c1ccc(OCCCO)cc1)O[C@@H]2c1ccccc1,0.806
18,O=C1NC(=O)C2C1C=CC(C(O)c1ccc([N+](=O)[O-])cc1)N2Nc1ccccn1 (stereo unspecified),0.175

row,SMILES,composite z-score
1,O=C1[C@H]2C=C(I)[C@H](C[C@@H]2OCCCCCCO)[C@@]12CO2,-0.334
2,CN(C)C(=O)[C@]1(Cc2ccccc2)N=C(c2ccc(OCCCO)cc2)O[C@@H]1c1ccccc1CN=[N+]=[N-],1.21
3,Cc1ccc(C(C)CC(O)C2C=CC3C(=O)N(C)C(=O)C3N2Nc2ccccc2)o1 (stereo unspecified),1.22
4,CCCCCCc1nc(-c2ccc(-c3ccc(Cl)c(Cl)c3)o2)cc2c1[Si](C(C)C)(C(C)C)OC2,-0.819
5,CC1CC/C=C\[C@H]2OC34C=CCN(c5ccc(Cl)cc5)C(=O)[C@H]3N(CCCCCCO)C(=O)[C@]4(C)C2C(=O)O1 (stereo partly specified),-0.629
6,C=C(CCCC)/C(=C/C[C@H](OC(=O)c1ccncc1)c1cccc(OCCO)c1)c1cnc2ccccc2c1,1.1
7,C[C@@H]1ON(c2ccccc2)[C@H](c2ccccc2)[C@H]1C(=O)O,0.212
8,CCOC(=O)C1=CC[C@@H](c2ccc(OC)cc2)N(S(=O)(=O)c2ccc(C)cc2)[C@H]1CC,1.22
9,COC(=O)[C@@]1(Cc2ccc(OC)cc2)[C@H]2c3cc(C(=O)N(C)C)[nH]c3C[C@H]2CN1C(=O)c1ccccc1,-0.154
10,CCCCC(O)C1C=CC2C(=O)N(c3ccccc3)C(=O)C2N1Nc1ccccc1 (stereo unspecified),1.14
11,CC(C)OC(=O)CC(=O)CC(O)c1cccc([N+](=O)[O-])c1 (stereo unspecified),1.14
12,O=C1NC(=O)C2C1C=CC(C(O)c1ccc(B(O)O)cc1)N2Nc1ccc(Cl)cc1Cl (stereo unspecified),-0.213
13,O=C1c2ccccc2[C@@]2(Cc3ccccc3N(Cc3ccccc3)C2=O)[C@H](c2ccc(CO)cc2)N1Cc1ccccc1Cl,-1.14
14,CO[C@H]1O[C@H](CO)[C@@H](OC(=O)Nc2ccccc2)[C@H](OC(=O)Nc2ccccc2)[C@H]1OC(=O)Nc1ccccc1,1.26
15,COCCCNC(=O)[C@@]1(CCS(=O)(=O)c2ccccc2)COC(c2ccc(OCCCO)cc2)=N1,0.92
16,COc1ccc(C(O)C2C=CC3C(=O)NC(=O)C3N2Nc2ccc(Cl)cc2Cl)c2ccccc12 (stereo unspecified),1.15
17,O=C1C[C@@](C(=O)O)(c2ccc([N+](=O)[O-])cc2)[C@@H](c2ccc(CO)cc2)N1C1CCCCC1,1.23
18,CC(C)(C)N1CC=CC23O[C@@H]4/C=C\CCCOC(=O)C4[C@H]2C(=O)N(CCCCCO)[C@@H]3C1=O (stereo partly specified),-0.75
